# What was measured:
# Experiment in all cases: yeast three-hybrid, YBZ-1, SC-Leu-His + 0.5 mM 3-AT, 4 days
# Details in all cases: tags: N-Gal4 AD-HA kept; label: inside an RPR1-promoter hybrid RNA with tandem MS2 sites; ssRNA
# PUM1 PUF domain R5-THV = PUM1 PUF domain R5-THV (Homo sapiens, UniProt Q14671 828-1176, C1007T;R1008H;Q1011V)
# Summary of the method: (§1)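 Repeat regions from input (SC-Leu) and selection (SC-Leu-His + 0.5 mM 3-AT) plates were PCR-amplified and Illumina-sequenced after four days of growth. The cells were strain YBZ-1 with a LexA–MS2 coat fusion and a HIS3 reporter, co-expressing Pumilio-1 PUF domain libraries and matching RNA elements from a centromeric plasmid. The interaction score is the log change in variant frequency from input to selection, taken in log2 with a pseudocount of 1 for absent variants.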
# PUM1 PUF domain R8-GHK = PUM1 PUF domain R8-GHK (Homo sapiens, UniProt Q14671 828-1176, N1122G;Y1123H;Q1126K)
# Summary of the method: as §1
# PUM1 PUF domain R8-RWS = PUM1 PUF domain R8-RWS (Homo sapiens, UniProt Q14671 828-1176, N1122R;Y1123W;Q1126S)
# Summary of the method: as §1
# PUM1 PUF domain R3-THF = PUM1 PUF domain R3-THF (Homo sapiens, UniProt Q14671 828-1176, C935T;R936H;Q939F)
# Summary of the method: as §1
# PUM1 PUF domain R5-RQH = PUM1 PUF domain R5-RQH (Homo sapiens, UniProt Q14671 828-1176, C1007R;R1008Q;Q1011H)
# Summary of the method: as §1
# PUM1 PUF domain R3-FRL = PUM1 PUF domain R3-FRL (Homo sapiens, UniProt Q14671 828-1176, C935F;Q939L)
# Summary of the method: as §1
# Sequence of PUM1 PUF domain R8-RWS (Q14671 828-1176 N1122R/Y1123W/Q1126S): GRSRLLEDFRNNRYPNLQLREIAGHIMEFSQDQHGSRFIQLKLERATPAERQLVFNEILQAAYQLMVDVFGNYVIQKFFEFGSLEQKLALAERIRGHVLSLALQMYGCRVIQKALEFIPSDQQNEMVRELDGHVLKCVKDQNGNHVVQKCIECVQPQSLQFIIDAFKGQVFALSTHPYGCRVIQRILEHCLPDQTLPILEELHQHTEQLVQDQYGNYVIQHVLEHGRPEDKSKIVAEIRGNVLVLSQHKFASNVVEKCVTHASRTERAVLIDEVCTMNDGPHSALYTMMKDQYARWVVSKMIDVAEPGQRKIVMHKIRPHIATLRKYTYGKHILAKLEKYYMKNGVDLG
# Sequence of PUM1 PUF domain R5-THV (Q14671 828-1176 C1007T/R1008H/Q1011V): as the sequence (Q14671 828-1176 N1122R/Y1123W/Q1126S) above, with C180T, R181H, Q184V, R295N, W296Y, S299Q counted along it
# Sequence of PUM1 PUF domain R3-THF (Q14671 828-1176 C935T/R936H/Q939F): as the sequence (Q14671 828-1176 N1122R/Y1123W/Q1126S) above, with C108T, R109H, Q112F, R295N, W296Y, S299Q counted along it
# Sequence of PUM1 PUF domain R3-FRL (Q14671 828-1176 C935F/Q939L): as the sequence (Q14671 828-1176 N1122R/Y1123W/Q1126S) above, with C108F, Q112L, R295N, W296Y, S299Q counted along it
# Sequence of PUM1 PUF domain R5-RQH (Q14671 828-1176 C1007R/R1008Q/Q1011H): as the sequence (Q14671 828-1176 N1122R/Y1123W/Q1126S) above, with C180R, R181Q, Q184H, R295N, W296Y, S299Q counted along it
# Sequence of PUM1 PUF domain R8-GHK (Q14671 828-1176 N1122G/Y1123H/Q1126K): as the sequence (Q14671 828-1176 N1122R/Y1123W/Q1126S) above, with R295G, W296H, S299K counted along it
sequence,measurement,setting,value
GGCUAGAACUAGUGGAUCCCCCGGCGCCCGGCGGCUCGAGCCCGGGUAAGUGUUAAUAGUCUGCAUGCCGCCGGGCGCCAUGCCUGCAGGUCGACUCUAGAAAACAUG,binding signal,PUM1 PUF domain R5-THV,3.33 log2 enrichment (interaction score)
GGCUAGAACUAGUGGAUCCCCCGGCGCCCGGCGGCUCGAGCCCGGGUAAGCGUAAAUAGUCUGCAUGCCGCCGGGCGCCAUGCCUGCAGGUCGACUCUAGAAAACAUG,binding signal,PUM1 PUF domain R8-GHK,2.58 log2 enrichment (interaction score)
same,binding signal,PUM1 PUF domain R8-RWS,5.59 log2 enrichment (interaction score)
GGCUAGAACUAGUGGAUCCCCCGGCGCCCGGCGGCUCGAGCCCGGGUAAGUGUAAAUAGUCUGCAUGCCGCCGGGCGCCAUGCCUGCAGGUCGACUCUAGAAAACAUG,binding signal,PUM1 PUF domain R8-RWS,4.8 log2 enrichment (interaction score)
same,binding signal,PUM1 PUF domain R3-THF,3.81 log2 enrichment (interaction score)
GGCUAGAACUAGUGGAUCCCCCGGCGCCCGGCGGCUCGAGCCCGGGUAAGUGUCAAUAGUCUGCAUGCCGCCGGGCGCCAUGCCUGCAGGUCGACUCUAGAAAACAUG,binding signal,PUM1 PUF domain R5-RQH,3.64 log2 enrichment (interaction score)
GGCUAGAACUAGUGGAUCCCCCGGCGCCCGGCGGCUCGAGCCCGGGUAAGUGUAAGUAGUCUGCAUGCCGCCGGGCGCCAUGCCUGCAGGUCGACUCUAGAAAACAUG,binding signal,PUM1 PUF domain R3-FRL,4.24 log2 enrichment (interaction score)

# Reference: publication PMC8384837, “Expanding the binding specificity for RNA recognition by a PUF domain”
